# Values joined by “and” are separate entries in the source; they are usually repeats but may differ in a detail not shown here. Equal entries are not always repeated. Results filed as inconclusive are left out. A call without a number means that no potency is given here. More than one record can exist for a structure, and the calls need not agree. Active and inactive are the calls of the source. The call rests on the fitted dose curve; in most records, active means well fitted curve in the direction sought with a large enough effect in the repeat runs; inconclusive means weak or mixed curves; inactive means no such curve, though single readings can be large; an effect the other way counts as inactive or inconclusive.
# Assay: qHTS RealTime-Glo MT Cell Viability Assay in HepG2 cells - 24 hour (AID 1224867)
# Conditions: RealTime-Glo luminescence; series mostly up to 76.8 µM
# How it was run: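 Viability was tracked continuously by NanoLuc luminescence from prosubstrate reduced by living HepG2 cells, at successive time points over 40 h of compound exposure. Cells with reagent were preincubated 5 h at 37 °C before compound addition.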
# Further: nearly all actives have a fitted effect of over 50% in size.
row,Structure (SMILES),outcome
1,OCC(O)CCl (stereo unspecified),inactive
2,CNCC(O)c1ccc(O)cc1 (stereo unspecified),inactive
3,Cl[C@H]1OCCO[C@@H]1Cl,inactive
4,O=C(O)CCCc1ccc(N(CCCl)CCCl)cc1,inactive
5,N#CN=C(N)N,inactive
6,N#Cc1cccc(C#N)c1,inactive
7,COC(C)(C)CCCC(C)C/C=C/C(C)=C/C(=O)OC(C)C (stereo unspecified),inactive
8,Nc1cccc(Cl)c1,inactive
9,Clc1cnc(Oc2ccc(Oc3ncc(Cl)cc3Cl)cc2)c(Cl)c1,inactive
10,Cc1cc(O)ccc1Cl,inactive
11,C=CCN=C=S,inactive
12,Cc1ccc(O)c(C)c1,inactive
13,CSc1nnc(C(C)(C)C)c(=O)n1N,inactive
14,Cc1cc(Cl)ccc1OC(C)C(=O)O (stereo unspecified),inactive
15,O=[N+]([O-])c1ccc(Cl)c(Cl)c1,inactive
16,FC(F)(F)c1ccc(Cl)cc1,inactive
17,CNC(=O)Oc1cccc2ccccc12,inactive
18,Sc1ccccc1,inactive
19,CNC(=O)O/N=C/C(C)(C)S(C)=O (stereo unspecified),inactive
20,CCNc1nc(Cl)nc(NC(C)C)n1,inactive
21,O=[N+]([O-])c1cc([As](=O)(O)O)ccc1O,inactive
22,O=C(O)Cc1ccccc1,inactive
23,CN(C)C(=O)Nc1cccc(C(F)(F)F)c1,inactive
24,CC(C)c1cccc(C(C)C)c1O,inactive
25,CNC(=O)O/N=C/C(C)(C)SC,inactive
26,CC(C)CCCCCCOC(=O)c1ccccc1C(=O)OCCCCCCC(C)C,inactive
27,C=CC#N,inactive
28,O=C(O)C1C(C(=O)O)C2(Cl)C(Cl)=C(Cl)C1(Cl)C2(Cl)Cl (stereo unspecified),inactive
29,Cc1cccc(N)c1,inactive
30,CN(C)NC(=O)CCC(=O)O,inactive

# Assay: qHTS RealTime-Glo MT Cell Viability Assay in HEK293 cells - 32 hour (AID 1224868); further: potency means the concentration at half of the fitted maximal effect
# Conditions: RealTime-Glo luminescence; series mostly up to 76.8 µM
# How it was run: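 Viability tracked continuously by luminescence as live cells reduce a prosubstrate for NanoLuc; HEK293 cells preincubated 5 h, compound-treated at 37 C, and read at 0, 8, 16, 24, 32 and 40 h.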
row,Structure (SMILES),Potency
1,OCC(O)CCl (stereo unspecified),inactive
2,CNCC(O)c1ccc(O)cc1 (stereo unspecified),inactive
3,Cl[C@H]1OCCO[C@@H]1Cl,inactive
4,N#CN=C(N)N,inactive
5,N#Cc1cccc(C#N)c1,inactive
6,COC(C)(C)CCCC(C)C/C=C/C(C)=C/C(=O)OC(C)C (stereo unspecified),inactive
7,Nc1cccc(Cl)c1,inactive and 21.9 µM (active)
8,Clc1cnc(Oc2ccc(Oc3ncc(Cl)cc3Cl)cc2)c(Cl)c1,inactive
9,Cc1cc(O)ccc1Cl,inactive
10,C=CCN=C=S,inactive
11,Cc1ccc(O)c(C)c1,inactive
12,CSc1nnc(C(C)(C)C)c(=O)n1N,inactive
13,Cc1cc(Cl)ccc1OC(C)C(=O)O (stereo unspecified),inactive
14,O=[N+]([O-])c1ccc(Cl)c(Cl)c1,inactive
15,FC(F)(F)c1ccc(Cl)cc1,inactive
16,CNC(=O)Oc1cccc2ccccc12,inactive
17,Sc1ccccc1,inactive
18,CNC(=O)O/N=C/C(C)(C)S(C)=O (stereo unspecified),inactive
19,CCNc1nc(Cl)nc(NC(C)C)n1,inactive
20,O=[N+]([O-])c1cc([As](=O)(O)O)ccc1O,inactive
21,O=C(O)Cc1ccccc1,inactive
22,CN(C)C(=O)Nc1cccc(C(F)(F)F)c1,inactive
23,CC(C)c1cccc(C(C)C)c1O,inactive
24,CNC(=O)O/N=C/C(C)(C)SC,inactive
25,CC(C)CCCCCCOC(=O)c1ccccc1C(=O)OCCCCCCC(C)C,inactive
26,C=CC#N,inactive
27,O=C(O)C1C(C(=O)O)C2(Cl)C(Cl)=C(Cl)C1(Cl)C2(Cl)Cl (stereo unspecified),inactive
28,Cc1cccc(N)c1,inactive
29,CN(C)NC(=O)CCC(=O)O,inactive

# Assay: A CellTox Green Cytotoxicity Assay to monitor cytotoxicity in HEK293 cells - 0 hour (AID 1224869)
# Conditions: CellTox Green fluorescence; series mostly up to 76.8 µM
# How it was run: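 Dead-cell fluorescence measured kinetically: asymmetric cyanine dye, HEK293, 600 cells/well, 5 h settle, 23 nL cpd/DMSO, 37 C, reads 0–40 h every 8 h.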
row,Structure (SMILES),Potency
1,Cl[C@H]1OCCO[C@@H]1Cl,inactive
2,N#CN=C(N)N,inactive
3,N#Cc1cccc(C#N)c1,inactive
4,COC(C)(C)CCCC(C)C/C=C/C(C)=C/C(=O)OC(C)C (stereo unspecified),inactive
5,Nc1cccc(Cl)c1,inactive
6,Clc1cnc(Oc2ccc(Oc3ncc(Cl)cc3Cl)cc2)c(Cl)c1,inactive
7,C=CCN=C=S,inactive
8,Cc1ccc(O)c(C)c1,inactive
9,CSc1nnc(C(C)(C)C)c(=O)n1N,inactive
10,Cc1cc(Cl)ccc1OC(C)C(=O)O (stereo unspecified),inactive
11,O=[N+]([O-])c1ccc(Cl)c(Cl)c1,inactive
12,CNC(=O)Oc1cccc2ccccc12,inactive
13,Sc1ccccc1,inactive
14,CNC(=O)O/N=C/C(C)(C)S(C)=O (stereo unspecified),inactive
15,CCNc1nc(Cl)nc(NC(C)C)n1,inactive
16,O=[N+]([O-])c1cc([As](=O)(O)O)ccc1O,inactive
17,CNC(=O)O/N=C/C(C)(C)SC,inactive
18,CC(C)CCCCCCOC(=O)c1ccccc1C(=O)OCCCCCCC(C)C,inactive
19,C=CC#N,inactive
20,O=C(O)C1C(C(=O)O)C2(Cl)C(Cl)=C(Cl)C1(Cl)C2(Cl)Cl (stereo unspecified),inactive
21,Cc1cccc(N)c1,inactive
22,CN(C)NC(=O)CCC(=O)O,inactive

# Source: PubChem BioAssay (Tox21)
